# Results reported in the supplement of paper PMC8728848.
# The full list was thinned out, with the strongest signals kept by preference.
# Experiments:
# Assay in all cases: glycan array binding signal (z-score within array); higher = stronger binding
# [1] = system: Fuc(a1-2)Gal(b1-4)[Fuc(a1-3)]GlcNAc(b1-2)Man(a1-3)[Fuc(a1-2)Gal(b1-4)[Fuc(a1-3)]GlcNAc(b1-2)Man(a1-6)]Man(b1-4)GlcNAc(b1-4)GlcNAc; conditions: glycan notation: IUPAC condensed, linker removed
# Method in brief: (§1)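 Glycan array data came from 3228 arrays in the Consortium for Functional Glycomics database, and only arrays with an available protein sequence were kept. Glycan names were put into IUPAC-condensed notation, and columns mapping to the same glycan were averaged. The binding signal is a within-array Z-score, averaged across arrays of one protein sequence run at different concentrations or buffers and across linkers. A negative Z-score can be read as non-binding.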
# [2] = system: Fuc(a1-2)Gal(b1-4)[Fuc(a1-3)]GlcNAc(b1-2)[Fuc(a1-2)Gal(b1-4)[Fuc(a1-3)]GlcNAc(b1-4)]Man(a1-3)[Fuc(a1-2)Gal(b1-4)[Fuc(a1-3)]GlcNAc(b1-2)Man(a1-6)]Man(b1-4)GlcNAc(b1-4)GlcNAc; conditions: glycan notation: IUPAC condensed, linker removed
# Method in brief: as §1
# [3] = system: Fuc(a1-2)Gal(b1-4)[Fuc(a1-3)]GlcNAc(b1-3)GalNAc; conditions: glycan notation: IUPAC condensed, linker removed
# Method in brief: as §1
# [4] = system: Fuc(a1-2)[Gal(a1-3)]Gal(b1-4)Glc; conditions: glycan notation: IUPAC condensed, linker removed
# Method in brief: as §1
# [5] = system: Fuc(a1-2)Gal(b1-4)[Fuc(a1-3)]GlcNAc(b1-3)Gal(b1-4)[Fuc(a1-3)]GlcNAc(b1-3)Gal(b1-4)[Fuc(a1-3)]GlcNAc; conditions: glycan notation: IUPAC condensed, linker removed
# Method in brief: as §1
# [6] = system: Fuc(a1-2)Gal(b1-4)[Fuc(a1-3)]GlcNAc(b1-3)Gal(b1-4)[Fuc(a1-3)]GlcNAc; conditions: glycan notation: IUPAC condensed, linker removed
# Method in brief: as §1
# [7] = system: Fuc(a1-2)[Gal(a1-3)]Gal(b1-4)GlcNAc(b1-3)GalNAc; conditions: glycan notation: IUPAC condensed, linker removed
# Method in brief: as §1
# Fuc(a1-2)Gal = conditions: glycan notation: IUPAC condensed, linker removed
# Method in brief: as §1
# [8] = system: Fuc(a1-2)Gal3S(b1-4)GlcNAc; conditions: glycan notation: IUPAC condensed, linker removed
# Method in brief: as §1
# [9] = system: Fuc(a1-2)Gal6S(b1-3)GlcNAc; conditions: glycan notation: IUPAC condensed, linker removed
# Method in brief: as §1
# [10] = system: Fuc(a1-2)Gal6S(b1-4)Glc6S; conditions: glycan notation: IUPAC condensed, linker removed
# Method in brief: as §1
# [11] = system: Fuc(a1-2)[Gal(a1-3)]Gal(b1-4)GlcNAc(b1-3)[Fuc(a1-2)[Gal(a1-3)]Gal(b1-4)GlcNAc(b1-6)]GalNAc; conditions: glycan notation: IUPAC condensed, linker removed
# Method in brief: as §1
# [12] = system: Fuc(a1-2)[Gal(a1-4)]Gal(b1-4)GlcNAc; conditions: glycan notation: IUPAC condensed, linker removed; mutation: R125K
# Method in brief: as §1
# [13] = system: Fuc(a1-2)Gal6S(b1-4)GlcNAc; conditions: glycan notation: IUPAC condensed, linker removed
# Method in brief: as §1
# Fuc(a1-2)[Gal(a1-3)]Gal = conditions: glycan notation: IUPAC condensed, linker removed
# Method in brief: as §1
# Fuc(a1-2)Gal6S(b1-4)Glc = conditions: glycan notation: IUPAC condensed, linker removed
# Method in brief: as §1
# [14] = system: Fuc(a1-2)[Gal(a1-3)]Gal(b1-3)GlcNAc(b1-2)Man(a1-3)[Fuc(a1-2)[Gal(a1-3)]Gal(b1-3)GlcNAc(b1-2)Man(a1-6)]Man(b1-4)GlcNAc(b1-4)GlcNAc; conditions: glycan notation: IUPAC condensed, linker removed
# Method in brief: as §1
# [15] = system: Fuc(a1-2)[Gal(a1-3)]Gal(b1-4)GlcNAc(b1-2)Man(a1-3)[Fuc(a1-2)[Gal(a1-3)]Gal(b1-4)GlcNAc(b1-2)Man(a1-6)]Man(b1-4)GlcNAc(b1-4)[Fuc(a1-6)]GlcNAc; conditions: glycan notation: IUPAC condensed, linker removed
# Method in brief: as §1
# Chain of PILRb (Mus musculus), Q2YSF2 (Q2YSF2 entry or part of it): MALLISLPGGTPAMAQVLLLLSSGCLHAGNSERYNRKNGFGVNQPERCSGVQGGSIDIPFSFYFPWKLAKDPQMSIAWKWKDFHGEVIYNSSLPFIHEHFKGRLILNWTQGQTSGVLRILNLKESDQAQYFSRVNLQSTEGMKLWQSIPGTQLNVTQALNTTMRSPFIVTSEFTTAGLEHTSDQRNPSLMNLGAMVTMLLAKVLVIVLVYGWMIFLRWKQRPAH
# Chain of PILRa (Mus musculus), Q2YSF3 (Q2YSF3 entry or part of it): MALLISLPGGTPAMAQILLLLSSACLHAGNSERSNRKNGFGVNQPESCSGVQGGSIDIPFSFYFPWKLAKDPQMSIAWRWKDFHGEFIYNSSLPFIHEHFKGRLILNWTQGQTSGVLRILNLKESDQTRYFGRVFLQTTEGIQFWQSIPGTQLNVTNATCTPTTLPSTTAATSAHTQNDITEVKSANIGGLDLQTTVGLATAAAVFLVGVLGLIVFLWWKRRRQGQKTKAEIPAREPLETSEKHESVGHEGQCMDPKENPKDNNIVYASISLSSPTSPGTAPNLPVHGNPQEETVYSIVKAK
# Chain of 6RG (Lolium perenne) (chain, as listed by the source): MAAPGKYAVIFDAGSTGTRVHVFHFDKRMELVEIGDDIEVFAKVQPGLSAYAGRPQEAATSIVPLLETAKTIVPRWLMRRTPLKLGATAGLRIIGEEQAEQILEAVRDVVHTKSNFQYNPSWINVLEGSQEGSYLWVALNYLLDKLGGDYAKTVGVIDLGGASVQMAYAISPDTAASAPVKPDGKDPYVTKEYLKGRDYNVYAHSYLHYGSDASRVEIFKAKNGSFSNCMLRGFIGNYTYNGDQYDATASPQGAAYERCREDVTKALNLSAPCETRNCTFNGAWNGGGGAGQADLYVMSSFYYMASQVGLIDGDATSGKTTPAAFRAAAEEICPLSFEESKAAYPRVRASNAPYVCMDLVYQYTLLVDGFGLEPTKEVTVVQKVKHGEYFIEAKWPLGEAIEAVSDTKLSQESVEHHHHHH
# Chain of Regenerating Gene IV (Homo sapiens), Q9BYZ8 (Q9BYZ8 whole entry, looked up): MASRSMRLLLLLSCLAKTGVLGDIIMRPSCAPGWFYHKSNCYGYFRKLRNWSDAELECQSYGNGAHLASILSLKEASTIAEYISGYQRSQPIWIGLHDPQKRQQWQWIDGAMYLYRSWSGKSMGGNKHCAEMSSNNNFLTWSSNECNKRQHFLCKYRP
# Chain of Avaren (Actinomycete K97) (chain, as listed by the source): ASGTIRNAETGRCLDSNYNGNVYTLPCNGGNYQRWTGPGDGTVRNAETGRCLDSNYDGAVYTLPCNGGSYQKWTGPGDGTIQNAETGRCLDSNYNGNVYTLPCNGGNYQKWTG
# Chain of SRLC (Mus musculus), Q8VIF6 (Q8VIF6 other isoform, or with tags, fused parts or gaps): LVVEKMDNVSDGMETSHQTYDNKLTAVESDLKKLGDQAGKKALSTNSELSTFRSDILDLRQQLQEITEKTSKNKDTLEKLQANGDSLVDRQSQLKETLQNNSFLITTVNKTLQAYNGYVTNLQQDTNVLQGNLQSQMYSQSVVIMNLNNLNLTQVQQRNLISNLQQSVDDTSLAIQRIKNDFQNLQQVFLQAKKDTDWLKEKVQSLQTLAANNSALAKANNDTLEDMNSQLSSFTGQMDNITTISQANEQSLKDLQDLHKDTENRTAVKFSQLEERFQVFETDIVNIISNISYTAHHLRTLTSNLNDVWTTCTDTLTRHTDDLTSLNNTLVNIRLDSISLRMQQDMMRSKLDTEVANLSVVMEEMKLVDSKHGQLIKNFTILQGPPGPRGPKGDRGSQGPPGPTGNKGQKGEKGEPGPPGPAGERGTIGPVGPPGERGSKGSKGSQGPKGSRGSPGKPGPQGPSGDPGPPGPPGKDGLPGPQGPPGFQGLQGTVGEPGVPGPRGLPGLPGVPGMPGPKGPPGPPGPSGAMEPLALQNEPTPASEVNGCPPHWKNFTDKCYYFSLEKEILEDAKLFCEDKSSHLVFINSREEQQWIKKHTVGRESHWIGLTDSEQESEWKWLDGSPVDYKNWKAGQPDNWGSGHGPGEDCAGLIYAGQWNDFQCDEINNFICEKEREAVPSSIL
# Chain of CHI3L1 (Homo sapiens), P36222 (P36222 whole entry): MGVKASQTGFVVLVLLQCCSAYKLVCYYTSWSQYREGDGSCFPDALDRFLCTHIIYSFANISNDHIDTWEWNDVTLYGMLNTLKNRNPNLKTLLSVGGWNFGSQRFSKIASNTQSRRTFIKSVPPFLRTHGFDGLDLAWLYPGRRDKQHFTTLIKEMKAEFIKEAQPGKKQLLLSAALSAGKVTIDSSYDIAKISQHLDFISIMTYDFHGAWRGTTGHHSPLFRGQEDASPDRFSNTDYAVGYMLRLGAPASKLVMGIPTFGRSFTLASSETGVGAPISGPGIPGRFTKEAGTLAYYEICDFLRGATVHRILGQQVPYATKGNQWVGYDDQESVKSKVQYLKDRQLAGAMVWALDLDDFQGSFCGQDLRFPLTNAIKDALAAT
# Chain of 6RG (Lolium perenne), B9U140 (B9U140 entry or part of it): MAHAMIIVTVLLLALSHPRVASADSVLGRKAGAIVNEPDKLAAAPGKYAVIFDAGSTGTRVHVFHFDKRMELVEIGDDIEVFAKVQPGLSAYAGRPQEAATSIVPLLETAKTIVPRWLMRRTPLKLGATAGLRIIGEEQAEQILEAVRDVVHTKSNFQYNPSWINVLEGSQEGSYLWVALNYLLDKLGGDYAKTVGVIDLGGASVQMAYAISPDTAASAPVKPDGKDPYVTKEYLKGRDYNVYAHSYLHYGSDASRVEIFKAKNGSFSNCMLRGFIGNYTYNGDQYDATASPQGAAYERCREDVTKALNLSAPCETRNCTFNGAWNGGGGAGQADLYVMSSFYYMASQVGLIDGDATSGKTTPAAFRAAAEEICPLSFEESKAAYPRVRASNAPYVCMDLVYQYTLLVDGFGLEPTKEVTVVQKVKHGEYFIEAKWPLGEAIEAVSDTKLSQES
# Chain of Neurocan (Homo sapiens), O14594 (O14594 other isoform, or with tags, fused parts or gaps): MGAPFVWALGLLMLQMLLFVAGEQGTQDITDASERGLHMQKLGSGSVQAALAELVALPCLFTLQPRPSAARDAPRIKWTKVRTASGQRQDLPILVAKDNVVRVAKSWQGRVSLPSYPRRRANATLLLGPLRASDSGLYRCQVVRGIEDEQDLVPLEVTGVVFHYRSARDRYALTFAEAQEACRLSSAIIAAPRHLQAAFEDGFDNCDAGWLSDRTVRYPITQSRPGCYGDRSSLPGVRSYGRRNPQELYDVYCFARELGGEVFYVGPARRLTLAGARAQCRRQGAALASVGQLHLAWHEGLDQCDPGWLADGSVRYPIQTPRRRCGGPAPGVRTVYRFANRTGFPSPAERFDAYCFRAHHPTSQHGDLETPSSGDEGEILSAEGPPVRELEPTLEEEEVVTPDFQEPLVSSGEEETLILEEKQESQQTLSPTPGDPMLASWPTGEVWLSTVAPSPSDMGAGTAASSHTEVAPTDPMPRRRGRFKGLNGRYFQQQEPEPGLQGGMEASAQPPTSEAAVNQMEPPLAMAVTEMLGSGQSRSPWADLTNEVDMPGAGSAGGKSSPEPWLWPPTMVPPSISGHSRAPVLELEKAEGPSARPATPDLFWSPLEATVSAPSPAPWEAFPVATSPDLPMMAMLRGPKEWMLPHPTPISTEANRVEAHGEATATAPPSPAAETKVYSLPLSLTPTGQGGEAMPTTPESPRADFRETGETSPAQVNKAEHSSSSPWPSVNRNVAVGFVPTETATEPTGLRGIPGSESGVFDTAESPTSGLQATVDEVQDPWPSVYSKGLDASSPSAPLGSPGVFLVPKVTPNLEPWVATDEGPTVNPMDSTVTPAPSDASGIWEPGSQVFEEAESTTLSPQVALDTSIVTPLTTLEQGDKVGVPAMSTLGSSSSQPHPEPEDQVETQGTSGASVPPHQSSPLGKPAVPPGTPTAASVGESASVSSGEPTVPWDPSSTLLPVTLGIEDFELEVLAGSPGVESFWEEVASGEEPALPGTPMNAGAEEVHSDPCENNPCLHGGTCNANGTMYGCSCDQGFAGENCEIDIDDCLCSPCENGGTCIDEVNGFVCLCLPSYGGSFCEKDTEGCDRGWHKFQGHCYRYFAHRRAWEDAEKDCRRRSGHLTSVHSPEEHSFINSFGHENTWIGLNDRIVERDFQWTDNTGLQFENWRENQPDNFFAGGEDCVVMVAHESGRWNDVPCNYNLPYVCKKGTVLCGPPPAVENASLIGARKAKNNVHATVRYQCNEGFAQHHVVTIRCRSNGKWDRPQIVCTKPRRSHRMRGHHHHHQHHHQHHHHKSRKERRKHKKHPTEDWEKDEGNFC
# Chain of Aggrecan (Rattus norvegicus), NP_071526 (chain, as listed by the source): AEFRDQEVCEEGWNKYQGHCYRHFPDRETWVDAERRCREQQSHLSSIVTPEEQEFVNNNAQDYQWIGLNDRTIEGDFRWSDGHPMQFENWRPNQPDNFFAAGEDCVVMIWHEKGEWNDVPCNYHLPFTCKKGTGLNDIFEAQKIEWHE
# Chain of wLAT-1A (Homo sapiens), Q01650 (Q01650 whole entry): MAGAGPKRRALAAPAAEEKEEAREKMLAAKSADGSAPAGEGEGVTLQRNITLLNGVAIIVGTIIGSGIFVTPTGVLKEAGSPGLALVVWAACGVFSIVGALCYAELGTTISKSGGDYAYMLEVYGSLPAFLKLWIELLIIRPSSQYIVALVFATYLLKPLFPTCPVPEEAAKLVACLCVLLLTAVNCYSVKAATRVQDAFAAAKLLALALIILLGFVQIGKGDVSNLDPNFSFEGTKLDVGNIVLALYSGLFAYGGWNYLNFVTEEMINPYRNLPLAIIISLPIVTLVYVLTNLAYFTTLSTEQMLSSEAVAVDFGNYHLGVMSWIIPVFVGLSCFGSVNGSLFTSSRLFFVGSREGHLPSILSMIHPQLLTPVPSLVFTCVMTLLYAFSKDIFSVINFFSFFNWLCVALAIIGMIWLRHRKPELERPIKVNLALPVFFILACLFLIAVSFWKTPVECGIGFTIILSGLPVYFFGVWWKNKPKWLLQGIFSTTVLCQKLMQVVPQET
substance,measurement,setting,value
"PILRb (Mus musculus), Q2YSF2",glycan array binding signal (z-score),[1],2.37
same,glycan array binding signal (z-score),[2],0.151
same,glycan array binding signal (z-score),[3],11.4
same,glycan array binding signal (z-score),[4],-0.137
"Neurocan (Homo sapiens), O14594",glycan array binding signal (z-score),[2],2.6
"PILRa (Mus musculus), Q2YSF3",glycan array binding signal (z-score),[5],-0.134
same,glycan array binding signal (z-score),[6],1.82
same,glycan array binding signal (z-score),[3],1.77
same,glycan array binding signal (z-score),[7],-0.185
6RG (Lolium perenne),glycan array binding signal (z-score),[6],-0.204
same,glycan array binding signal (z-score),Fuc(a1-2)Gal,-0.033
"Siglec-8 (Homo sapiens), Q9NYZ4",glycan array binding signal (z-score),[8],-0.157
same,glycan array binding signal (z-score),[9],0.008
same,glycan array binding signal (z-score),[10]; mutation: R125K,-0.235
same,glycan array binding signal (z-score),[11]; mutation: R125K,2.31
same,glycan array binding signal (z-score),[4],0.008
same,glycan array binding signal (z-score),[12],-0.066
MpAFP RI GFP (Marinomonas primoryensis),glycan array binding signal (z-score),[9],-0.023
same,glycan array binding signal (z-score),[11],-0.23
"Regenerating Gene IV (Homo sapiens), Q9BYZ8",glycan array binding signal (z-score),[10],3.23
same,glycan array binding signal (z-score),Fuc(a1-2)Gal,0.024
"6RG (Lolium perenne), B9U140",glycan array binding signal (z-score),[10],0.291
"wLAT-1A (Homo sapiens), Q01650",glycan array binding signal (z-score),[13],-0.807
"SRLC (Mus musculus), Q8VIF6",glycan array binding signal (z-score),[13],-0.208
same,glycan array binding signal (z-score),Fuc(a1-2)[Gal(a1-3)]Gal,-0.233
Avaren (Actinomycete K97),glycan array binding signal (z-score),Fuc(a1-2)Gal6S(b1-4)Glc,-0.124
same,glycan array binding signal (z-score),[14],-0.036
"CHI3L1 (Homo sapiens), P36222",glycan array binding signal (z-score),[15],-0.116
"Aggrecan (Rattus norvegicus), NP_071526",glycan array binding signal (z-score),Fuc(a1-2)[Gal(a1-3)]Gal,-0.088
